Measured values published in PubChem BioAssay (NCATS).
Calls of active or inactive are those of the source. Calls follow the shape of the full dose curve.

Test: qHTS drug screen for cell cycle checkpoint inhibitors in PARPi-resistant BRCA-mutant ovarian cancer cell lines. (AID 1963452)
Conditions: PEO1/OlaR viability, CellTiter-Glo luminescence, 96 h, stronger effect = lower value
In short: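 PEO1, PEO4 and PEO1/OlaR ovarian cancer cells, 600 per well, exposed 96 h at 37C to a dilution series. Viability read by CellTiter-Glo luminescence, normalized to DMSO and empty wells; activity summarized as Z-AUC.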

[1] = measured here: PEO1 parental Z-AUC

Row | SMILES | Z-AUC | Z-AUC [1] | Z-AUC (measured here: PEO4 Z-AUC)
1 | Cn1cc(-c2c[nH]c3ncnc(N4CCOCC4)c23)cn1 | 1.31 (inactive) | 1.65 | 1.56
2 | C=C1C[C@@]2(O)O[C@@]3(C[C@H]2C(C)C)[C@@H](C)CC[C@@H]13 | -0.318 (inactive) | -0.38 | -0.147
3 | CNc1nc(C)nc(N[C@H]2CCC[C@@H](C(=O)NCc3ccc(C#N)cc3C(F)(F)F)C2)n1 | -0.0725 (inactive) | 0.695 | 1.22
